Bioassay records as filed in PubChem BioAssay.
This is a sample that favours compounds with a hit; in the whole collection about 1.1% have one here.
p53 reactivator = mutant p53 re-activation in reporter cells. H1299 p53-A138V BP100-luciferase reporter, luminescence, 24 h. Potency, µM (doses to about 92.2 µM), for inactives: top-dose activity change, positive = activation, actives largely listed as activators. 320,000 compounds, 0.063% hits; also: potency is read from the fitted curve at half-maximal effect; % of control where 0% means no effect; nearly all actives have a fitted effect of over 45% in size
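p53-null H1299 cells stably carrying temperature-sensitive p53-A138V and a BP100-luciferase reporter were pinned with compounds (4-point, 1:5 series) and held 24 hrs at 37 deg C. Luminescence was read 10 min after detection reagent.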
gsp agonist = agonists of gsp mutant (McCune-Albright syndrome) | gsp mutant cells, cAMP HTRF, 30 min | Potency, µM (titrated, usually from 76.9 µM), inactives show at the highest dose activation (cAMP increase), hits mostly activators | 340,000 compounds, 0.13% hits | AID 624287; active = well fitted activation curve with a large enough effect; inconclusive = small, poorly fitted or top-dose-only effect, or another doubt; inactive = no such curve, though single readings can be large or run the other way; cell line not stated here;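 also: phosphodiesterase inhibitor Ro 20-1724 added with compounds to block cAMP breakdown; potency is read from the fitted curve at half-maximal effect; nearly all actives have a fitted effect of over 60% in size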
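Cells in DMEM/10% FBS with G418 were pretreated with compounds in DMSO plus […] (300 uM stock) for 30 min at 37C. cAMP was measured by HTRF (cAMP-d2 plus anti-cAMP antibody-K) after 30 min at room temperature.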
RXFP1 antagonist = blocks the human relaxin receptor RXFP1 | HEK293-RXFP1, relaxin-stimulated cAMP HTRF, 30 min; hits give low values | 350,000 compounds, 0.59% hits | AID 1259400 | activity change, negative = inhibition, % at 57.5 µM;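 active = activity change of -60% or lower, but not beyond a set lower limit; inconclusive = change between -60% and -40%, or beyond the set limit; inactive = change above -40%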; also: % is scaled to controls: 0 for no effect and ±100 for the full control effect
Target sequence (Q9HBX9 whole entry, looked up): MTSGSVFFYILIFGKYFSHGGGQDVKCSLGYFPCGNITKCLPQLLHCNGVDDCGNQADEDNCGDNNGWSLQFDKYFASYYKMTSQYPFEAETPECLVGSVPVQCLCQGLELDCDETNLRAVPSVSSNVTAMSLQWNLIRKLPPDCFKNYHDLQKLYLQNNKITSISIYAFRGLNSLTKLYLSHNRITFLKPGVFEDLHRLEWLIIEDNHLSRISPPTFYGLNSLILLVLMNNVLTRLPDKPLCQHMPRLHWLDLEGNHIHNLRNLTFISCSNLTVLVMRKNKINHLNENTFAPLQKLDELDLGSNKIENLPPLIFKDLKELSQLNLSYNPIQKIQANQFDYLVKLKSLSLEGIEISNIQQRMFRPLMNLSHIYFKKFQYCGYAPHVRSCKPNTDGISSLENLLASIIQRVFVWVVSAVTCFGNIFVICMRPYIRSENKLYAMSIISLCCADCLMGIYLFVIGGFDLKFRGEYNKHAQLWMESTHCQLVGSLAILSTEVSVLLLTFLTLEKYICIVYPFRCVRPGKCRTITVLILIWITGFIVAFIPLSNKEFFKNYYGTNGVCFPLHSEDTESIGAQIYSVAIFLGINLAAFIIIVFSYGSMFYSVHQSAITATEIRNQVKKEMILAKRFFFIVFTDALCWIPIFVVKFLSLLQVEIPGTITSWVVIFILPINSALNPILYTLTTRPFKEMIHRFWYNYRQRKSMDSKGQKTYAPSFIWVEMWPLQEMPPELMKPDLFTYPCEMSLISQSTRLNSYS
Tb PFK inh-1 = blocks T. brucei phosphofructokinase | AID 485367 | Potency, µM (titrated, usually from 57.5 µM), without a hit: at the top dose activity, negative = inhibition, most hits filed as inhibitors | T. brucei PFK, ADP-Glo luminescence | 330,000 compounds, 0.17% hits | O15648;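 also: potency is read from the fitted curve at half-maximal effect; 0% = uninhibited 1x PFK enzyme wells and -100% = no-enzyme wells; nearly all actives have a fitted effect of over 60% in size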
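In TEA buffer at pH 8.0 with 5 mM MgCl2, enzyme (1.25 nM) converted F6P (0.5 mM) and ATP (0.1 mM) for 45 min at room temperature. ADP product was read by luciferase luminescence.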
gsp antag = gsp mutant antagonism. AID 624288. Potency, µM (highest dose often 76.9 µM), for the others: top-dose activity change, negative = inhibition, usual class: inhibitors. 340,000 compounds, 0.4% hits. gsp-mutant cells, cAMP HTRF, 30 min; calls by dose curve; cell line not stated here;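 also: intracellular cAMP measured with PDE inhibitor Ro 20-1724 present during compound exposure; potency is read from the fitted curve at half-maximal effect; % is scaled to controls: 0 for no effect and ±100 for the full control effect; nearly all actives have a fitted effect of over 65% in size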
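HTRF cAMP measurement after 30 min RT detection following 30 min, 37C compound treatment alongside […] (added as 300 uM solution) in G418-selected cells seeded at 2000/well and grown 16–24 h.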
RXFP1 ag = activates the human relaxin receptor RXFP1; Q9HBX9; HEK293T-RXFP1 cAMP TR-FRET, 30 min; response scale: percent of porcine relaxin response, buffer zero; Potency, µM (titrated, usually from 57.5 µM), without a hit: at the highest dose activation, actives largely listed as activators; 370,000 compounds, 0.3% hits; AID 2676; also: potency is read from the fitted curve at half-maximal effect; % is scaled to controls: 0 for no effect and ±100 for the full control effect; nearly all actives have a fitted effect of over 60% in size
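HEK293T cells stably expressing RXFP1 were pretreated with the PDE4 inhibitor Ro 20174, exposed to compounds for 30 min at 37C, lysed, and cAMP was read by TR-FRET. Data normalized to buffer (basal) and 29 nM porcine relaxin (100%).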
TbPFK ATP = Tb phosphofructokinase inhibition, orthogonal luminescence. 1,100 compounds, 47% hits. AID 504636. Tb PFK enzyme, ATP depletion, Kinase-Glo Plus luminescence. shares compounds with Tb PFK inh-1. Potency, µM (top dose mostly 57.5 µM), inactives show top-dose inhibition; calls by dose curve; also: potency is read from the fitted curve at half-maximal effect; nearly all actives have a fitted effect of over 60% in size
Tb PFK inh-2 = validation of T. brucei phosphofructokinase inhibitors; purified T. brucei PFK, ADP-Glo luminescence, 45 min; Potency, µM (highest dose often 57.5 µM), inactives show at the highest dose activity change, negative = inhibition, most hits filed as inhibitors; 1,100 compounds, 41% hits; shares compounds with Tb PFK inh-1;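 also: potency is read from the fitted curve at half-maximal effect; plate controls were full PFK enzyme control for no effect and no enzyme control for full effect; nearly all actives have a fitted effect of over 60% in size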
* = called active by the depositor; u = inconclusive; x = no result given; [ ] = another dose, or the depositor's remark. Unless noted, calls follow the shape of the dose curve; as a rule, active = well fitted curve in the direction sought with a large enough effect; inconclusive = small, poorly fitted or top-dose-only effect, or another doubt; inactive = no such curve, though single readings can be large; an effect the other way counts as inactive or inconclusive.

SMILES	p53 reactivator	gsp agonist	RXFP1 antagonist	Tb PFK inh-1	gsp antag	RXFP1 ag	TbPFK ATP	Tb PFK inh-2
CC1=NN(CCC#N)C(=O)/C1=C/c1ccc(N(C)C)cc1	0.5%	1.3%[15.4 µM]	-18.5	21.3µM*	-11.4%	0.5%	10.7µM*	26.9µM*
COC(=O)C1=C(c2ccc3ccccc3c2)C[C@@H]2CC[C@H]1N2C	0.0%	u	x	-1.9%	4.6%	-0.9%	x	x
CCCCc1ccc(-n2nnnc2SCC(=O)Nc2cc(OC)c([N+](=O)[O-])cc2C)cc1	14.7%	0.6%	-14.6	u	-11.1%	2.5%	6.7%	-1.6%
CC1(C)CSC(Nc2ccc(F)c(Cl)c2)=N1	4.7%	-5.2%	1.9	2.3%	-9.2%	1.9%	x	x
O=[N+]([O-])c1ccc(CNc2cccc(F)c2)s1	u	13.6%[15.4 µM]	-1.4	13.5µM*	-4.1%	1.5%	5.36µM*	13.5µM*
COc1ccc(CC2(CCc3ccccn3)C(=O)NC(=O)N(c3ccccc3C)C2=O)cc1OC (stereo not given)	4.0%	-9.9%	4.9	0.1%	-11.6%	-0.6%	x	x
CC(C)(C)N(NC(=O)c1ccccc1)C(=O)c1ccccc1	-0.7%	-8.4%	4.6	-2.4%	0.4%	1.4%	x	x
N#Cc1ccc2ccn(CC(=O)NCc3ccco3)c2c1	-0.7%	1.4%	-5.6	21.3µM*	0.0%	-0.3%	13.5µM*	30.1µM*
Cc1cccc(OCCNc2ncccc2[N+](=O)[O-])c1	x	9.3%	-4.0	x	x	x	x	x
O=c1c(C=Nc2cccnc2Cl)c(O)n(CCCCl)c(=O)n1C1CCCCC1	-2.9%	u	-9.9	8.5%	-11.4%	2.1%	x	x
FC(F)(F)c1cccc(NC2=NCCCS2)c1	x	-16.5%	13.2	-0.7%	4.8%	-0.3%	x	x
O=c1[nH]c2ccccc2c(=O)n1-c1cccc(Cl)c1	-0.3%	-13.5%	-0.3	0.2%	8.3%	-1.2%	x	x
O=C(NNC(=O)c1ccccc1O)c1cc2ccccc2o1	17.1%	6.6%[15.4 µM]	-1.0	u	-8.0%	-0.3%	-28.5%	u
CN1C(=O)CN=C(c2ccccc2Cl)c2cc(Br)ccc21	x	6.2%	-2.7	-2.7%	-12.5%	0.2%	x	x
CCc1ccccc1N1C(=O)CC(=O)NC1=O	1.5%	12.9%[15.4 µM]	-9.5	1.2%	-10.6%	3.4%	x	x
C[C@]12CCC3C(CC[C@H]4C[C@H](N)CC[C@]34C)C1CC[C@H]2O (stereo not given in full)	0.3%	-0.3%	-8.0	-13.4%	16.2%	-0.2%	x	x
COP(=O)(OC)C(Nc1ccccn1)c1ccccc1 (stereo not given)	0.6%	-6.8%	-4.0	2.6%	11.2%	-0.3%	x	x
CC1=NOC(=O)/C1=C/c1ccc(N(C)C)cc1	27.5%	21.7%	-5.9	15.1µM*	u	-0.6%	u	13.5µM*
Cc1cccc(NCc2ccc([N+](=O)[O-])s2)c1	x	6.1%[15.4 µM]	-6.0	u	-18.1%	-0.4%	21.3µM*	u
FC(F)(F)c1cccc(NC(=S)Nc2ccc(Cl)c(Cl)c2)c1	5.9%	28.3%	-28.3	9.53µM*	-28.5%	-0.9%	u	u
Clc1nssc1=Nc1nncs1	-27.9%	21.3%	x	4.26µM*	-9.1%	-0.4%	12µM*	9.53µM*
CC(=O)Nc1cccc(NC(=S)Nc2ccc(F)c(Cl)c2)c1	0.1%	3.6%	-3.7	21.3µM*	1.0%	-1.9%	u	u
O=C1NC(=O)N(Cc2ccccc2)C(=O)/C1=C\c1ccco1	-2.7%	19.3%[15.4 µM]	-19.5	-7.4%	-15.5%	1.5%	x	x
O=C(Nc1cccc(Cl)c1)OC1CN2CCC1CC2 (stereo not given)	8.2%	-44.4%	-3.5	-0.6%	u	1.6%	x	x
CCCCn1c(O)c(C(C)=Nc2ccc3c(c2)CCC3)c(=O)[nH]c1=O	-4.2%	15.5%[15.4 µM]	5.4	-2.2%	-3.4%	1.2%	x	x
SMILES	p53 reactivator	gsp agonist	RXFP1 antagonist	Tb PFK inh-1	gsp antag	RXFP1 ag	TbPFK ATP	Tb PFK inh-2
Cc1cccnc1NC(=S)Nc1ccc(Cl)c(Cl)c1	7.7%	2.3%	-10.6	13.5µM*	-5.6%	3.8%	u	u
O=c1[nH]c2ccsc2c(=O)n1-c1ccc(F)c(Cl)c1	5.3%	2.5%	-1.3	u	-6.1%	1.9%	-28.1%	29.3%
COc1ccc(OC)c(/C=N/OC(=O)Nc2ccc(Cl)cc2)c1	4.0%	-50.7%	4.1	-1.8%	-3.5%	0.4%	x	x
CN(C)c1ccc(P(=S)(N(C)C)N(C)C)cc1	-3.4%	5.4%	-2.2	0.1%	-14.0%	0.1%	x	x
N#C/C(C(=O)Nc1ccc(Cl)cc1)=C(/S)Nc1ccccc1	8.7%	u	-26.7	9.53µM*	-13.1%	5.3%	15.1µM*	u
O=C(O)[C@@H]1C[C@H]1[C@@H](NP(=O)(c1ccccc1)c1ccccc1)c1ccccc1	4.2%	x	x	-11.1%	2.7%	1.8%	x	x
C[N+]12CCC(CC1)C(C(O)(c1cccc(Cl)c1)c1cccc(Cl)c1)C2 (stereo not given)	-7.0%	11.4%[15.4 µM]	2.5	-10.1%	3.9%	-2.1%	x	x
CSS(=O)(=O)c1cccc2cccnc12	-14.7%	27.8%	-23.3	16.9µM*	-5.7%	1.9%	21.3µM*	30.1µM*
COc1cc(OC)cc(C(=O)N2CCC(N3CCN(c4ccccc4)CC3)CC2)c1	-4.1%	-42.3%	-3.5	-1.5%	4.3%	0.3%	x	x
Cc1ccc(N(C)C(=O)Oc2cccc3cccnc23)cc1	-1.7%	-24.0%	13.8	-10.7%	4.7%	0.7%	x	x
C=CC#CC[N+]1(CC#Cc2ccccc2)CCOCC1	-1.2%	8.9%	-4.1	u	0.9%	-1.1%	-29.1%	u
O=C(Nc1cccc(Cl)c1)c1cccc(N2C(=O)C3CC=CCC3C2=O)c1 (stereo not given)	3.2%	-14.0%	-17.6	26.9µM*	-28.5%	-4.3%	6.01µM*	13.5µM*
CCN(CC)c1ccc(/C=C2/C(=O)NC(=O)N(CC3CCCO3)C2=O)cc1 (stereo not given)	-0.3%	0.0%	17.5	-5.6%	-25.0%	-2.3%	x	x
CC(=O)N(C1=C(Cl)C(=O)c2ccccc2C1=O)C1CCCCC1	-15.9%	27.9%[15.4 µM]	-98.7*	0.675µM*	u	-2.7%	0.379µM*	0.379µM*
Nc1ccc2ccc3cccc[n+]3c2c1	x	u	3.8	-9.6%	1.3%	u	x	x
